Source: PubChem BioAssay (National Center for Advancing Translational Sciences (NCATS))
This is a sample that favours compounds with a hit; in the whole collection about 11% have one here.
RORg inh = qHTS for inhibitors of ROR gamma transcriptional activity; 5.4% of 310,000 active; Drosophila S2 Gal4-RORgamma UAS-luciferase reporter, 20 h; Potency, µM (highest dose often 53.6 µM), without a hit: at the highest dose activity change, negative = inhibition, hits mostly inhibitors; AID 2551, 2010; also: potency is read from the fitted curve at half-maximal effect; % is scaled to controls: 0 for no effect and ±100 for the full control effect; nearly all actives have a fitted effect of over 60% in size
Target sequence (P51450 whole entry, looked up, the tested form may be a part): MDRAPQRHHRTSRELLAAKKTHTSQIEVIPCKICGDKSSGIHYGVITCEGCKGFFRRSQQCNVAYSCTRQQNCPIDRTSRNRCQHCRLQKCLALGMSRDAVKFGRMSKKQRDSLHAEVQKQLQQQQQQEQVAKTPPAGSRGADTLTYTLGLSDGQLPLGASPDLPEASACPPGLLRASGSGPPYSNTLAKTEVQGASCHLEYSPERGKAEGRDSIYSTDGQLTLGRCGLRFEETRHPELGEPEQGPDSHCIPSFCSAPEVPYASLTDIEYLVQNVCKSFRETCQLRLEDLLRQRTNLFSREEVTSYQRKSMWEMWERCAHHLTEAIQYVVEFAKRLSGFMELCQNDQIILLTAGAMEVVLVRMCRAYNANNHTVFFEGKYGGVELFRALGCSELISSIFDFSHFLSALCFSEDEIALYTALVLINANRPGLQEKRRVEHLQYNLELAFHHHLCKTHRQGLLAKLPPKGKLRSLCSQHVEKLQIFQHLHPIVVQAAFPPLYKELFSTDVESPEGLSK
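Luminescence from a UAS-regulated Photinus luciferase reporter in stably transfected Drosophila Schneider cells is measured; decreased signal marks ROR gamma inhibition. Fusion expression is induced by 700 uM copper sulfate for 20 hr.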
SW480 rerep = A quantitative high throughput screen for small molecules that induce DNA re-replication in SW480 colon adenocarcinoma cells; SW480 DNA re-replication, Hoechst DNA content imaging, 48 h; Potency, µM (titrated, usually from 46.1 µM), without a hit: at the top dose re-replication activation, actives largely listed as activators; AID 624297, 2012; 1.8% of 340,000 active; also: potency is read from the fitted curve at half-maximal effect; % of control where 0% means no effect; nearly all actives have a fitted effect of over 55% in size
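Quantitative HTS format with DMSO vehicle controls; 48 hr drug incubation at 37 C, then 40 min Hoechst staining and scanning imager measurement at 405 nm excitation.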
IL1B secr inh = qHTS for Inhibitors of Inflammasome Signaling: IL-1-beta AlphaLISA Primary Screen | THP-1 LPS/ATP IL-1B secretion, AlphaLISA, 16 h; hits give low values | activity change, % at 57.5 µM | 4.7% of 360,000 active; in the data active = activity change below about -50%; inconclusive = mostly about -30% to -49%; also: % is scaled to controls: 0 for no effect and ±100 for the full control effect
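Secreted IL-1B measured by AlphaLISA bead assay after 16 h compound exposure of THP-1 cells; compounds (final up to 57.5 uM) added 1 h before LPS (250 ng/mL) and ATP (1.25 mM) stimulation; lower signal means less secretion.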
Gal4-VP16 FLuc = VP16 counterscreen qHTS for inhibitors of ROR gamma transcriptional activity. Drosophila S2 Gal4-VP16 UAS-luciferase, luminescence, 20 h. Potency, µM (top dose mostly 53.6 µM), without a hit: top-dose activity, negative = inhibition, usual class: inhibitors. 3.5% of 310,000 active;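 also: Gal4-VP16 expression switched on by copper sulfate through the metallothionein promoter; potency is read from the fitted curve at half-maximal effect; % is scaled to controls: 0 for no effect and ±100 for the full control effect; nearly all actives have a fitted effect of over 50% in size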
MCF10A rerep = A quantitative high throughput screen for small molecules that induce DNA re-replication in MCF 10a normal breast cells; MCF 10A DNA re-replication, Hoechst nuclear intensity, 48 h; Potency, µM (top dose mostly 46.1 µM), for the others: at the top dose activity, positive = re-replication, actives largely listed as activators; 2.9% of 350,000 active; AID 624296, 2012; also: potency is read from the fitted curve at half-maximal effect; % of control where 0% means no effect; nearly all actives have a fitted effect of over 50% in size
* hit, by the source's call; u = inconclusive; x = not tested or not shown; [ ] = remark or other dose. Unless noted, calls follow the shape of the dose curve; as a rule, active = well fitted curve in the direction sought with a large enough effect; inconclusive = small, poorly fitted or top-dose-only effect, or another doubt; inactive = no such curve, though single readings can be large; an effect the other way counts as inactive or inconclusive.

SMILES	RORg inh	SW480 rerep	IL1B secr inh	Gal4-VP16 FLuc	MCF10A rerep
O=S(=O)(O)c1cc(O)c(N=Nc2ccc(O)cc2O)c2ccccc12	x	-6%	-26	x	-3%
Cc1ccc(NC(=O)CC2S/C(=N/N=C3/NC(=O)CS3)NC2=O)cc1 (centres undefined)	u	-8%	-4	-7%	-3%
Cc1cccc2sc(N(CCCN(C)C)C(=O)c3ccco3)nc12	-27%	u	x	8%	25%
COc1ccc(C(O)c2ncc(-c3ccccc3C)[nH]2)cc1F (centres undefined)	x	x	9	x	x
CCOC(=O)c1c(NC(=O)CSc2nnc(Cc3ccccc3)o2)sc(C)c1C	u	0%	11	1%	-2%
CN1CCN(c2ccc(NC(=O)c3ccc(-c4ccc(Cl)cc4)o3)cc2)CC1	-45%	u	-99*	u	23µM*
Cn1nc(-c2ccccc2F)c2cc(C(=O)Nc3ccc4c(c3)OCCO4)sc21	u	1%	-65*	21%	u
O=C(Oc1c(CN2CCOCC2)cc(Cl)c2cccnc12)c1ccccc1	1.8µM*	8.2µM*	u	5µM*	u
O=c1[nH]c2ccccc2nc1/C=C/c1ccc(F)cc1	50%	u	18	-2%	6.5µM*
CCCC/C=C/[C@H](c1ccccc1)[C@H](CO)Cc1ccc2ccccc2c1	1%	x	x	2%	x
Nc1nonc1C(=O)NCCNC(=O)c1ccc(Cl)cc1	16%	3%	28	-2%	-4%
CC(=O)c1cccc(OCc2cc(C(=O)N3C[C@@H](C)O[C@@H](C)C3)no2)c1	32%	-7%	16	-4%	13%
COc1ccc(-c2nnc3n2N=C(c2ccc(OC)cc2OC)CS3)cc1	u	x	x	-12%	x
CCN(CC)S(=O)(=O)c1cccc(C(=O)N/N=C/c2ccc([N+](=O)[O-])o2)c1	10µM*	21µM*	-89*	u	u
COc1ccc(NC(=O)CN(Cc2ccccc2)S(C)(=O)=O)c(OC)c1	0%	-1%	-1	-14%	-15%
O=C(Nc1cccc(O)c1)C(=O)Nc1ccccn1	27%	-11%	-8	-3%	-3%
CC(C)C[C@H]1CNC(=S)N1CC1CCN(CCC23CC4CC(CC(C4)C2)C3)CC1	x	u	-50*	x	-42%
CN(CC(=O)NCc1ccco1)CC(=O)Nc1c(Cl)cccc1Cl	x	0%	-2	x	u
Cc1noc(NS(=O)(=O)c2ccc(NC(=O)CSc3nc4c(cc3C#N)CCC4)cc2)c1C	-32%	0%	-7	4%	u
CCN(CC)c1ccc(NC(=O)c2cc(Cl)ccc2OC)cc1	40%	-2%	-14	-3%	u
CCOC(=O)c1ccc(-n2[nH]c(-c3ccccc3)cc2=O)cc1	u	7%	-88*	5.6µM*	u
O=C(N/N=C/c1cc(Br)c(O)c(Br)c1O)c1cccnc1	u	u	60	u	12%
CCCCCCCCCCCCCCCC[n+]1cccc(C(=O)N(CC)CC)c1	-19%	21µM*	-63*	-18%	u
CCCCS(=O)(=O)NC(=O)C1(C)CCN1C(=O)C/C=C/c1ccccc1 (centres undefined)	x	x	0	x	x
CCOC(=O)/C(=C\C=C1/Sc2cc(OCC)c(OCC)cc2N1CC)C(C)=O	40%	1%	-93*	-7%	0%
SMILES	RORg inh	SW480 rerep	IL1B secr inh	Gal4-VP16 FLuc	MCF10A rerep
COc1cccc(C(=O)NCC2CCCN(C(=O)c3ccc(C=O)cc3)C2)c1OC (centres undefined)	30%	-7%	-8	15%	-9%
COc1cccc2c1C1COC3C4CC(C(=O)O)C(C(C2)N13)N4C (centres undefined)	x	u	-22	x	2.6µM*
COc1ccc(-c2cc(-c3ccc(OC)cc3)c(C#N)c(SC)n2)cc1	u	23%	-2	1%	21µM*
COc1cccc(/C=C2\SC(=S)N(CCCC(=O)N3CCCCC3)C2=O)c1	4.5µM*	u	5	13µM*	28%
CCOC(=O)c1c(NC(=O)/C=C/c2ccc3c(c2)OCO3)sc(C)c1CC	-2%	2%	u	-2%	8.2µM*
Cc1ccc2c(c1)C1CC(C)(O2)N(c2cccc(C(=O)NCc3ccccn3)c2)C(=O)N1 (centres undefined)	11%	-7%	-5	-7%	-2%
NC(=O)SCC(=O)Nc1cccc(Cl)c1	10µM*	4%[9.22 µM]	-62*	u	16%
O=C(NC1CCCC(C(F)(F)F)C1)c1ccc([N+](=O)[O-])o1 (centres undefined)	x	32%	-98*	x	6.5µM*
OCCCc1nc2ccccc2n1CCc1ccccc1	-12%	0%	-1	-3%	23%
O=C(/C=C/c1ccc(Cl)cc1Cl)n1cccn1	21%	u	-61*	1%	u
COc1ccc(C2CC(=O)c3cnc(N)nc3C2)c(OC)c1 (centres undefined)	-14%	-172%	3	-4%	1%
COc1cc2c(C#N)c(N3CCCC3)nc(N)c2c(N)n1	-6%	24%	u	-17%	-26%
FC(F)(F)c1cccc(N2CCN(C(=S)NC3CCCCC3)CC2)c1	16µM*	x	7	u	13%
Cc1ccc2nc(N(CCN(C)C)C(=O)/C=C/c3cccs3)sc2c1	-9%	u	u	u	26µM*
O=c1c2ccccc2cnn1-c1nc2ccccc2[nH]1	0.45µM*	-3%	27	1.1µM*	-5%
Cc1cc2ncn(/N=C/c3ccc(-c4ccccc4)o3)c2cc1C	11µM*	6%	-4	20µM*	u
CCN(CC(=O)Nc1cc(Cl)ccc1C)C(=O)C1CC(=O)N(Cc2ccccc2)C1 (centres undefined)	x	0.16µM*	-17	x	u
COc1ccc(-c2cn3cc(C(F)(F)F)cc(Cl)c3n2)cc1	-3%	18µM*	58	0%	24%
COc1ccc(Cl)cc1CNC[C@H]1O[C@@H](n2cnc3c(=O)[nH]c(N)nc32)[C@H](O)[C@@H]1O	x	x	-22	x	x
COc1ccc(C(NC(=O)CC(C)C)c2c(O)ccc3ccccc23)cc1 (centres undefined)	33%	3%	-15	-5%	u
O=S(=O)(c1ccc(-c2n[nH]c(=S)o2)cc1)N1CCCC1	-15%	-19%	26	6%	-2%
CC1(C(=O)Nc2ccc(F)cc2F)CCN1C(=O)Cc1ccccc1 (centres undefined)	x	x	-5	x	x
